Screening results as filed in PubChem.
The full list was thinned out, with hits kept by preference.
Pf Dd2 inh: Plasmodium falciparum Dd2 growth inhibition; P. falciparum Dd2 growth, SYBR Green, 72 h; Potency, µM (doses to about 28.9 µM), for the others: top-dose activity, negative = inhibition, usual class: inhibitors; hit rate 4.3% among 120,000; AID 1347417; active = well fitted inhibition curve with a large enough effect;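 also: plate controls were DMSO vehicle for no effect and reference drug for full effect; nearly all actives have a fitted effect of over 65% in size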
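Infected erythrocytes (Dd2, 0.3% parasitemia, 2.5% hematocrit final) are added to compound in RPMI-1640/Albumax II medium, grown 72 h at 37C in low oxygen, then lysed with saponin/Triton-X containing SYBR Green and read by fluorescence.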
Numbers without * were called inactive; i = inactive; [ ] = another dose, or the depositor's remark. Potency is read from the fitted curve at half-maximal effect.

SMILES	Pf Dd2 inh
COc1cccc(CN2CC3(CCN(C(=O)CSC(C)C)CC3)CC2=O)c1	-3%
CCOc1nccnc1NC1CCN(S(=O)(=O)C2CC2)CC1	46%[5.79 µM]
CC(C)N(C)Cc1nnnn1CC(=O)NCc1nncn1C1CCCCC1	8%
COC[C@@H]1CN(C(=O)c2cncc(C)c2)C[C@H]1C(N)=O	7%
CCn1cc(S(=O)(=O)N2CCC(Cc3nncn3CC)C2)cn1 (stereo not given)	37%
Cc1nnc2n1CCC(NC(=O)CCc1c[nH]c3ccccc13)CC2 (stereo not given)	36%
O=C(NCc1cccc(F)c1)N1CCCC(Cn2cnc3cccnc32)C1 (stereo not given)	-14%
c1ccc2c(c1)CC(Cc1nc(C3CCOC3)n[nH]1)C2 (stereo not given)	-2%
COc1cc(CNc2ccc3[nH]c(=O)[nH]c3c2)cc(Cl)c1OCc1ccccc1F	-17%
CNC(=O)C1(N2CCC[C@H]2C(=O)NCCOC)CCCCC1	3%[44.1 µM]
Cc1nc(-c2ccco2)cc([C@H]2CN3CC[C@H]2C[C@@H]3CNCC2CCCCC2)n1	3.2µM*
COc1cccc(F)c1-c1ccc(COc2ccc3c(cnn3CCC(=O)O)c2)cc1	-20%[44.1 µM]
COc1ccc(C2C=C(c3ccccc3)Nc3nc(NC(=O)/C=C/c4ccccc4OC)nn32)cc1 (stereo not given)	10µM*
Clc1ccccc1CSc1nc(NCCc2ccccc2)c2ccccc2n1	11µM*
COc1ccc(Cn2cc(C(C(=O)O)N(C)Cc3nnc(C)o3)cn2)cc1 (stereo not given)	-8%
CCC(=O)Nc1ccc2nc(SCc3ccccc3)sc2c1	-28%
O=C(CCC[C@@H]1[C@H]2CCCN3CCC[C@@H](CN1C(=O)C1CCC1)[C@@H]23)NCC1CC1	-11%
COC(=O)CNC(=O)C1CCN(S(=O)(=O)c2cccc3nsnc23)CC1	12%
CN(C(=O)N1CCCn2nc(C(=O)N3CCOCC3)cc2C1)c1ccccc1	7%
C#C[C@H]1CN2CC[C@H]1C[C@@H]2CNS(=O)(=O)c1ccc(C)cc1	-9%[44.1 µM]
Cc1c(C(=O)OC2CCCCCC2)[nH]c2c1C(=O)CC(c1ccccc1Cl)C2 (stereo not given)	10µM*
CCc1ccc(NC(=O)CSc2nc(-c3ccc(C)cc3)nc3c2Cc2c(CO)cnc(C)c2O3)cc1	-27%
COc1ccc2c(c1)C1(CCN(S(=O)(=O)c3cccc(F)c3)C1)C(=O)N2 (stereo not given)	-12%
COc1ccc(N2CC(c3noc(-c4cccc(C)c4)n3)CC2=O)cc1 (stereo not given)	i
Cc1ccc(NC(=O)c2cc3c(s2)CN(C2CC2)C3)cc1	10µM*
SMILES	Pf Dd2 inh
COC(=O)CC1Oc2ccc(F)cc2-n2cc(-c3ccc(Cl)cc3)nc21 (stereo not given)	11µM*
C=C[C@H]1CN2CC[C@H]1C[C@@H]2CNS(=O)(=O)c1ccc(Cl)cc1	-6%[44.1 µM]
Cc1ccc(OCC(=O)NCCC2CCN(C(=O)Nc3ccc(F)cc3)CC2)cc1	13µM*
Cc1cc(C)n(CCCNC(=O)c2cc(COc3ccc4sc(C)nc4c3)on2)n1	-11%
Cc1cc2c(SCC(=O)N3CCOCC(CO)C3)ncnc2s1 (stereo not given)	-12%
NCc1ccccc1Oc1ccc(F)c(Cl)c1	11µM*
O=C1CCC(C(=O)N[C@@H]2COCC[C@@H]2OCc2cscn2)=NN1	-3%
COc1cc(CN2CCC3(Cc4ccccc4CNC3=O)C2)cc(OC)c1 (stereo not given)	-13%
Cc1ccccc1CSc1ncc(Cl)c(C(=O)NCc2ccccc2)n1	5%
